Measurements taken from PubChem BioAssay AID1345085 (National Center for Advancing Translational Sciences (NCATS), 2018).
Inconclusive results are not listed. Values without a mark were called inactive. Calls of active or inactive are those of the source. Calls come from the whole dose curve; as a rule, active = well fitted cell-killing curve with a large enough effect; inconclusive = small, poorly fitted or top-dose-only effect, or effect the other way; inactive = no such curve, though single readings can be large or run the other way.
% is set by controls: 0 for no effect and ±100 for the full control effect; potency is the fitted concentration of half-maximal effect.
Note: nearly all actives have a fitted effect of over 55% in size.

The compounds below were run on SKOV3 (assay: Confirmatory qHTS for gynecologic anti-cancer compounds from libraries of approved drugs and bioactive compounds). Conditions: gynecologic cancer cell panel viability, ATPlite luminescence, 48 h; series mostly up to 57.6 µM; activity change, negative = viability loss: at the top concentration.
Outline: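 Cells (1,000/well) plated 16 h, then exposed 48 h at 37 °C to 11 concentrations (1:3) from 57.5 uM to 0.977 nM. Viability by ATPlite luminescence after 15 min; IC50 derived, with HEK 293T used for selectivity index.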
In the case of `NS(=O)(=O)c1ccc(Nc2nc(OCC3CCCCC3)c3[nH]cnc3n2)cc1`, the “activity change, negative = viability loss” value is reported as -0.308%.
In the case of `COc1ccc2c(c1)c(CC(=O)O)c(C)n2C(=O)c1ccc(Cl)cc1`, the “activity change, negative = viability loss” value is reported as 18.5%.
For `Cn1c(=O)c(F)c(Nc2ccc(I)cc2F)c2c(=O)n(CC(O)CO)cnc21` (centres undefined), the Potency was 0.485 µM (active).
With `CNc1nc(Nc2ccc(C(=O)N3CCOCC3)cc2OC)ncc1Cl` the “activity change, negative = viability loss” value was 0.103%.
For `O=C(NOCC1CC1)c1ccc(F)c(F)c1Nc1ccc(I)cc1Cl`, the “activity change, negative = viability loss” value was -4.7%.
`COc1cccc2cc(-c3nc(C4CCC(C(=O)O)CC4)n4ncnc(N)c34)[nH]c12` (centres undefined) was tested, and the Potency was 1.09 µM (active).
In the case of `COc1cc(Nc2ncc(F)c(Nc3ccc4c(n3)N(COP(=O)(O)O)C(=O)C(C)(C)O4)n2)cc(OC)c1OC`, the Potency is reported as 5.44 µM (active).
With `CC[C@]1(O)C[C@H]2CN(CCc3c([nH]c4ccccc34)[C@@](C(=O)OC)(c3cc4c(cc3OC)N(C=O)[C@H]3[C@@](O)(C(=O)OC)[C@H](OC(C)=O)[C@]5(CC)C=CCN6CC[C@]43[C@@H]65)C2)C1` the “activity change, negative = viability loss” value was -18.4%.
In the case of `CCOc1ccc(Nc2nc(-c3c(C)nc4ccccn34)cs2)cc1`, the “activity change, negative = viability loss” value is reported as -19.2%.
For `Cc1nc(N)ncc1-c1nc(N2CCOCC2)c2sc(C(C)(C)O)cc2n1`, the Potency was 0.432 µM (active).
In the case of `CC(Oc1cc(-n2cnc3ccc(CN4CCN(C)CC4)cc32)sc1C(N)=O)c1ccccc1C(F)(F)F` (centres undefined), the Potency is reported as 19.3 µM (active).
For `O=C(CCCCCCC(=O)Nc1ccccc1)NO`, the Potency was 1.37 µM (active).
In the case of `Oc1cn2c(n1)Nc1ccc(Cl)c(Cl)c1C2`, the “activity change, negative = viability loss” value is reported as -19.5% [at 19.5 µM].
For `COc1cc2c(Oc3ccc(-c4cnc(Nc5ccc(F)cc5)n(C)c4=O)cc3F)ccnc2cc1OCCCN1CCOCC1`, the “activity change, negative = viability loss” value was -11.2%.
